Test results: PubChem BioAssay AID1159580 (chemical genetic matrix, 2015)
Hit rate of the full screen: of about 5,500 compounds, about 2,000 (36%) were called active. Inconclusive results (about 18%) are left out. Cut-off read from the data, not from the text of the source: active = normalized growth mostly below about 0.91 (no sharp cut-off); inconclusive = no clear call, values can overlap the other calls; inactive = mostly above about 0.92. This is one part of the list.

Assay: chemical genetic growth profiling, strain panel (AID 1159580);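 note: tested at 20 µM; growth read once vehicle control cultures reached saturation at 30 °C; 1 = growth at the plate median or of vehicle wells; lower values mean less growth of the strain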
Conditions: growth OD
[1] = S. cerevisiae deletion strains, locus YAL013W, strain DEP1, active compounds read low
[2] = S. cerevisiae deletion strains, locus YBR229C, strain ROT2, active compounds read low
[3] = S. cerevisiae deletion strains, locus YDL101C, strain DUN1, active compounds read low
[4] = S. cerevisiae deletion strains, locus YDL134C, strain PPH21, active compounds read low
[5] = S. cerevisiae deletion strains, locus YDR150W, strain NUM1, active compounds read low
[6] = S. cerevisiae deletion strains, locus YEL061C, strain CIN8, active compounds read low
[7] = S. cerevisiae deletion strains, locus YGR078C, strain PAC10, active compounds read low
[8] = S. cerevisiae deletion strains, locus YHR030C, strain SLT2, active compounds read low
[9] = S. cerevisiae deletion strains, locus YJR043C, strain POL32, active compounds read low
[10] = S. cerevisiae deletion strains, locus YJR075W, strain HOC1, active compounds read low
[11] = S. cerevisiae deletion strains, locus YKL190W, strain CNB1, active compounds read low
[12] = S. cerevisiae deletion strains, locus YLR039C, strain RIC1, active compounds read low
[13] = S. cerevisiae deletion strains, locus YLR058C, strain SHM2 (second series), active compounds read low
[14] = S. cerevisiae deletion strains, locus YLR085C, strain ARP6, active compounds read low
[15] = S. cerevisiae deletion strains, locus YLR262C, strain YPT6, active compounds read low
[16] = S. cerevisiae deletion strains, locus YML094W, strain GIM5, active compounds read low
[17] = S. cerevisiae deletion strains, locus YMR219W, strain ESC1, active compounds read low
[18] = S. cerevisiae deletion strains, locus YMR263W, strain SAP30, active compounds read low
[19] = S. cerevisiae deletion strains, locus YMR307W, strain GAS1, active compounds read low
[20] = S. cerevisiae deletion strains, locus YNL128W, strain TEP1, active compounds read low
[21] = S. cerevisiae deletion strains, locus YNL153C, strain GIM3, active compounds read low
[22] = S. cerevisiae deletion strains, locus YNL298W, strain CLA4 (second series), active compounds read low
[23] = S. cerevisiae deletion strains, locus YNL322C, strain KRE1, active compounds read low
[24] = S. cerevisiae deletion strains, locus YNR030W, strain Alg12, active compounds read low
[25] = S. cerevisiae deletion strains, locus YOL006C, strain TOP1, active compounds read low
[26] = S. cerevisiae deletion strains, locus YPL055C, strain LGE1, active compounds read low
[27] = S. cerevisiae deletion strains, locus YPL241C, strain CIN2, active compounds read low
[28] = S. cerevisiae deletion strains, locus YPR135W, strain CTF4, active compounds read low

Measured: normalized growth

Cc1cccc2c1N(C(=S)Nc1ccccc1Cl)CCC2
inactive: [1] 0.966 | [3] 0.972 | [5] 1.01 | S. cerevisiae deletion strains, locus YGR229C, strain SMI1, active compounds read low 0.997 | [9] 0.997 | [13] 0.95 | [18] 0.915 | [20] 0.914 | [23] 0.989 | [24] 0.906 | [26] 0.93 | [27] 0.859
active: [2] 0.821 | S. cerevisiae deletion strains, locus YCL061C, strain MRC1, active compounds read low 0.898 | [4] 0.911 | [6] 0.845 | [7] 0.907 | [8] 0.331 | S. cerevisiae deletion strains, locus YHR087W, strain rtc3, active compounds read low 0.787 | [10] 0.876 | [11] 0.648 | [12] 0.439 | [14] 0.602 | [15] 0.406 | [16] 0.712 | [17] 0.851 | [19] 0.219 | [21] 0.913 | [22] 0.582 | [25] 0.508 | [28] 0.273

CN1CCc2cccc(Cl)c2CC1
inactive: [1] 0.986 | S. cerevisiae deletion strains, locus YAL040C, strain CLN3, active compounds read low 1 | S. cerevisiae deletion strains, locus YCL061C, strain MRC1 (second series), active compounds read low 1.01 | S. cerevisiae deletion strains, locus YDR363W, strain ESC2, active compounds read low 1 | S. cerevisiae deletion strains, locus YER002W, strain NOP16, active compounds read low 1 | [10] 0.993 | [19] 1.01 | S. cerevisiae deletion strains, locus YNL175C, strain NOP13, active compounds read low 1.01 | S. cerevisiae deletion strains, locus YNL197C, strain WHI3, active compounds read low 1.01 | S. cerevisiae deletion strains, locus YNL224C, strain SQS1, active compounds read low 1 | [23] 1 | S. cerevisiae deletion strains, locus YOR083W, strain WHI5 (second series), active compounds read low 1.01 | [26] 0.998

CC(=O)CC(=O)Nc1ccccc1Cl
inactive: [1] 1 | [2] 0.997 | [3] 0.979 | [4] 0.998 | [5] 0.97 | [6] 1.02 | [7] 0.993 | [8] 0.966 | S. cerevisiae deletion strains, locus YJL187C, strain SWE1, active compounds read low 0.995 | [9] 0.982 | [10] 1.03 | [11] 1.01 | [12] 0.993 | [13] 1.01 | [14] 0.967 | [15] 1.02 | [16] 1.02 | [17] 0.993 | [18] 0.999 | [19] 0.947 | [20] 0.987 | [21] 1.02 | [22] 1 | [23] 0.992 | [24] 1 | [25] 1.01 | [26] 1 | [27] 0.978 | [28] 0.925 | S. cerevisiae strains, strain wild type, active compounds read low 0.971
